{"source": "the supplement of paper PMC7858590", "note": "± gives the standard deviation of the averaged measurements. Over roughly 3,800 compounds, “cell shape (eccentricity) Z-score vs DMSO control” has its median near 1.1; the lowest 2% begin near -4.7. The full list was thinned out, with the lowest values kept by preference.", "data": [{"tested_on": "human monocyte-derived macrophages (M0)", "test": "cell shape (eccentricity) Z-score vs DMSO control; higher = more elongated, M2-like morphology", "conditions": "20 µM; 24 h; macrophage state: M0 (M-CSF)", "procedure": "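Primary human monocyte-derived macrophages (M-CSF differentiated, pooled from 4 donors, 5000 cells/well in 384-well plates) were treated with each compound at 20 uM for 24 h, then fixed and stained with phalloidin/DAPI and imaged on an Opera Phenix (6 fields, about 1000 cells/well). Cell eccentricity was measured with CellProfiler, and a Z-score (t-test) was computed against 4 DMSO control wells in the same row. Negative values mean round (M1-like) cells and positive values mean elongated (M2-like) cells; the paper's hit cutoffs are Z <= -4 (M1) and Z >= 6 (M2). Scale: negative = round, M1-like.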", "values": [{"smiles": "Cc1c(C(=O)c2cccc3ccccc23)c2cccc3c2n1[C@H](CN1CCOCC1)CO3", "cell shape (Z-score)": -5.15}, {"smiles": "COc1cc([C@@H]2c3cc4c(cc3[C@H](OC(C)=O)[C@H]3COC(=O)[C@H]23)OCO4)cc(OC)c1OC", "cell shape (Z-score)": 9.18}, {"smiles": "c1ccc2c(c1)[I+]c1ccccc1-2", "cell shape (Z-score)": -7.52}, {"smiles": "CCCn1c(C)c(C(=O)c2cccc3ccccc23)c2ccccc21", "cell shape (Z-score)": 1.57}, {"smiles": "COc1ccc2c(c1)[nH]c1c(C)nccc12", "cell shape (Z-score)": -5.5}, {"smiles": "O=c1[nH]c2ccccc2n1CCCN1CCC(n2c(=O)[nH]c3cc(Cl)ccc32)CC1", "cell shape (Z-score)": -1.03}, {"smiles": "O=C1c2ccccc2C(=O)c2ccccc21", "cell shape (Z-score)": 1.99}, {"smiles": "CC(C)c1c(CN(C)C(C)Cc2ccccc2)n(C)n(-c2ccccc2)c1=O", "note": "(stereo not given)", "cell shape (Z-score)": 2.2}, {"smiles": "COc1ccc2c3c([nH]c2c1)[C@H](CC(C)C)N1C(=O)[C@H](CCC(=O)OC(C)(C)C)NC(=O)[C@@H]1C3", "cell shape (Z-score)": 9.45}, {"smiles": "CC(C)(O)CCC(=O)[C@](C)(O)[C@H]1[C@H](O)C[C@@]2(C)[C@@H]3CC=C4C(C=C(O[C@@H]5O[C@H](CO)[C@@H](O)[C@H](O)[C@H]5O)C(=O)C4(C)C)[C@]3(C)C(=O)C[C@]12C", "note": "(stereo not given in full)", "cell shape (Z-score)": 1.51}, {"smiles": "CC(N)Cn1ccc2cc(F)c(Cl)cc21", "note": "(stereo not given)", "cell shape (Z-score)": 0.211}, {"smiles": "C=CCC1(C(C)CCC)C(=O)N=C(S)NC1=O", "note": "(stereo not given)", "cell shape (Z-score)": 2.85}, {"smiles": "CC[C@@H](C(=O)[C@@H](C)[C@@H](O)[C@H](C)[C@@H]1O[C@@H]([C@@H](CC)C(=O)O)CC[C@@H]1C)[C@H]1OC2(C=C[C@@H](O)[C@]3(CC[C@@](C)(C4CC[C@](O)(CC)[C@H](C)O4)O3)O2)[C@H](C)C[C@@H]1C", "note": "(stereo not given in full)", "cell shape (Z-score)": 1.16}, {"smiles": "CCNC(=O)C1OC(n2cnc3c(N)ncnc32)C(O)C1O", "note": "(stereo not given)", "cell shape (Z-score)": 4.21}, {"smiles": "Fc1ccc(C(OCCN2CCN(CC=Cc3ccccc3)CC2)c2ccc(F)cc2)cc1", "cell shape (Z-score)": -4.91}, {"smiles": "C[C@@]12C[C@@H](c3ccoc3)OC(=O)C1CC[C@]1(C)[C@H]2[C@H]2C=C[C@]1(O)C(=O)O2", "note": "(stereo not given in full)", "cell shape (Z-score)": -0.795}, {"smiles": "Cc1ccc2c(c1)Cc1c(C(=O)NC3CCCCC3)nn(-c3ccc(Cl)cc3Cl)c1-2", "cell shape (Z-score)": 2.43}, {"smiles": "O=C1NCN(c2ccccc2)C12CCN(CCCOc1ccc(F)cc1)CC2", "cell shape (Z-score)": 1.17}, {"smiles": "Fc1ccc(C(OCCN2CCN(CCCc3ccccc3)CC2)c2ccc(F)cc2)cc1", "cell shape (Z-score)": -0.302}, {"smiles": "CC(C)(O)/C=C/C(=O)[C@](C)(O)C1[C@H](O)C[C@@]2(C)C3CC=C4C(CC(=O)C(=O)C4(C)C)[C@]3(C)C(=O)C[C@]12C", "note": "(stereo not given in full)", "cell shape (Z-score)": -23.9}, {"smiles": "C=C[C@H]1C[N@@]2CC[C@H]1C[C@H]2[C@H](O)c1ccnc2ccccc12", "cell shape (Z-score)": 2.46}, {"smiles": "CN([N+][O-])c1cc(O)ccc1O", "cell shape (Z-score)": -4.54}, {"smiles": "N#CC(C#N)=Cc1cc(O)c(O)c([N+](=O)[O-])c1", "cell shape (Z-score)": -0.026}, {"smiles": "O=C(Cc1ccc(Cl)c(Cl)c1)N1CCCCC1CN1CCCC1", "note": "(stereo not given)", "cell shape (Z-score)": -0.746}, {"smiles": "CC(C)[C@]12O[C@H]1[C@@H]1O[C@]13[C@]1(O[C@H]1CC1C4=C(CC[C@@]13C)C(=O)OC4)[C@@H]2O", "note": "(stereo not given in full)", "cell shape (Z-score)": 8.48}, {"smiles": "CC(=O)O[C@@H](c1nc2ccccc2c(=O)n1[C@@H]1C[C@@]2(OC1=O)c1ccccc1N1C(=O)[C@H](C)N(O)[C@@H]12)C(C)C", "cell shape (Z-score)": 2.14}, {"smiles": "C(=Cc1ccccc1)CN1CCN(CCOC(c2ccccc2)c2ccccc2)CC1", "cell shape (Z-score)": 1.98}, {"smiles": "CN1c2ccccc2C(NCCCCCCC(=O)O)c2ccc(Cl)cc2S1(=O)=O", "note": "(stereo not given)", "cell shape (Z-score)": 0.787}, {"smiles": "CC(=O)O[C@@H]1C[C@@]2(C)[C@H](c3ccoc3)C[C@H]3O[C@]32[C@]2(C)C(=O)C(=O)C3C(C)(C)C(=O)C=C[C@]3(C)C12", "note": "(stereo not given in full)", "cell shape (Z-score)": -3.62}, {"smiles": "CCCN(CCC)C1CCc2c(OC)cccc2C1C", "note": "(stereo not given)", "cell shape (Z-score)": 4.87}, {"smiles": "CC(=O)O[C@H]1C[C@@H](OC(C)=O)C(C)(C)C2C[C@@H](OC(C)=O)[C@]3(C)C(CC[C@@]4(C)[C@H](c5ccoc5)C(=O)[C@H]5O[C@]543)[C@]21C", "note": "(stereo not given in full)", "cell shape (Z-score)": 0.275}, {"smiles": "CN1CCc2cc3c(cc2[C@H]1C1OC(=O)c2c1ccc1c2OCO1)OCO3", "note": "(stereo not given in full)", "cell shape (Z-score)": 0.327}, {"smiles": "CC(C)CC1C(=O)N2CCC[C@H]2C2(O)O[C@](NC(=O)C3C=C4c5cccc6[nH]c(Br)c(c56)C[C@H]4N(C)C3)(C(C)C)C(=O)N12", "note": "(stereo not given in full)", "cell shape (Z-score)": 4.71}, {"smiles": "COc1ccc2c(c1O)-c1cc(O)cc3c1[C@@H](C2)N(C)CC3", "cell shape (Z-score)": 0.611}, {"smiles": "Clc1ccc(C(OCCN2CCCCC2)c2ccccc2)cc1", "note": "(stereo not given)", "cell shape (Z-score)": 9.16}, {"smiles": "O=C1Nc2ccccc2C2(CCN(CCc3ccc(C(F)(F)F)cc3)CC2)O1", "cell shape (Z-score)": -0.107}, {"smiles": "C=C1[C@@H](C)[C@H]2[C@H](Cc3ccccc3)NC(=O)[C@]23OC(=O)/C=C/[C@H](O)CCC[C@@H](C)C/C=C/[C@H]3[C@@H]1O", "cell shape (Z-score)": -24.4}, {"smiles": "CC(=Cc1csc(C)n1)[C@H]1C[C@@H]2O[C@]2(C)CCC[C@H](C)[C@H](O)[C@@H](C)C(=O)C(C)(C)[C@@H](O)CC(=O)O1", "cell shape (Z-score)": 0.111}, {"smiles": "CN1C[C@H](C(=O)N[C@]2(C)O[C@@]3(O)[C@@H]4CCCN4C(=O)[C@H](Cc4ccccc4)N3C2=O)C[C@@H]2c3cccc4[nH]cc(c34)C[C@H]21", "cell shape (Z-score)": 3.57}, {"smiles": "COc1cc(Br)c(OC)c2c1C(CN)C2", "note": "(stereo not given)", "cell shape (Z-score)": -4.96}, {"smiles": "O=c1ccc2cc(O[C@@H]3O[C@H](CO)[C@@H](O)[C@H](O)[C@H]3O)c(O)cc2o1", "cell shape (Z-score)": 2.48}, {"smiles": "CO[C@@H]1[C@H](O)[C@@H](O[C@@H]2C[C@H]3CC[C@@H]4C(CC[C@]5(C)[C@@H](C6=CC(=O)OC6)CC[C@]45O)[C@@]3(C)[C@H](O)C2)O[C@H](C)[C@@H]1O[C@@H]1O[C@H](CO)[C@@H](O)[C@H](O)[C@H]1O", "note": "(stereo not given in full)", "cell shape (Z-score)": "-2.59 ± 0.87"}, {"smiles": "CCCCC/C=C\\C/C=C\\C/C=C\\C/C=C\\CCCC(=O)NCc1ccc(O)c(OC)c1", "cell shape (Z-score)": -0.144}, {"smiles": "O=c1[nH]c2ccccc2n1C1CCN(CCCC(c2ccc(F)cc2)c2ccc(F)cc2)CC1", "cell shape (Z-score)": -6.33}, {"smiles": "C=CCN1C[C@H](C)N([C@H](c2ccc(C(=O)N(CC)CC)cc2)c2cccc(O)c2)C[C@H]1C", "cell shape (Z-score)": 1.38}, {"smiles": "COc1cc2c(c(OC)c1OC)-c1ccc(OC)c(=O)cc1C(NC(C)=O)CC2", "note": "(stereo not given)", "cell shape (Z-score)": 8.73}, {"smiles": "CC1=CC(=O)c2c(O)cccc2C1=O", "cell shape (Z-score)": -4.68}, {"smiles": "C(=C\\c1ccccc1)/CN1CCN(CCOC(c2ccccc2)c2ccccc2)CC1", "cell shape (Z-score)": -5.62}, {"smiles": "CC(=O)O[C@@H]1CC2C(C)(C)C(=O)C=C[C@]2(C)C2CC[C@]3(C)C(=CC(=O)O[C@H]3c3ccoc3)[C@@]21C", "note": "(stereo not given in full)", "cell shape (Z-score)": -6.06}, {"smiles": "CC12C(=O)OC(=O)C1(C)C1CCC2O1", "note": "(stereo not given)", "cell shape (Z-score)": -12.8}, {"smiles": "c1ccc(CCCN2CCN(CCOC(c3ccccc3)c3ccccc3)CC2)cc1", "cell shape (Z-score)": 4.69}, {"smiles": "c1cncc(C2=NCCC2)c1", "cell shape (Z-score)": 0.998}, {"smiles": "CN(C)C(=O)Oc1cc(OC(=O)N(C)C)cc(C(O)CNC(C)(C)C)c1", "note": "(stereo not given)", "cell shape (Z-score)": 2.11}, {"smiles": "C/C=C/c1ccc2c(c1)OCO2", "cell shape (Z-score)": 2.7}, {"smiles": "CC(C)(O)c1cc(O)c2c(c1)CCC1C(C)(C(=O)O)CCCC21C", "note": "(stereo not given)", "cell shape (Z-score)": 0.93}, {"smiles": "O=C(N[C@H]1CN2CCC1CC2)c1ccc(Cl)cc1", "cell shape (Z-score)": 1.37}, {"smiles": "CC(C)NCC(O)c1ccc(N)c(C#N)c1", "note": "(stereo not given)", "cell shape (Z-score)": -0.285}, {"smiles": "C[C@H]1O[C@@H](O[C@H]2CC[C@]3(CO)C4CC[C@]5(C)[C@@H](C6=CC(=O)OC6)CC[C@]5(O)C4CC[C@H]3C2)[C@H](O)[C@H](O)[C@@H]1O", "note": "(stereo not given in full)", "cell shape (Z-score)": 1.31}, {"smiles": "CC1(C)C(=O)C=C[C@@]2(C)C1C[C@@H](O)[C@]1(C)C2CC[C@@]2(C)[C@H](c3ccoc3)OC(=O)[C@H]3O[C@]321", "note": "(stereo not given in full)", "cell shape (Z-score)": 1.86}, {"smiles": "Cc1c([N+](=O)[O-])oc2ccc3ccccc3c12", "cell shape (Z-score)": -0.364}, {"smiles": "C[C@]12CCC3C(CC[C@]4(O)C[C@@H](O)CC[C@]34C=O)[C@@]1(O)CCC2C1=CC(=O)OC1", "note": "(stereo not given in full)", "cell shape (Z-score)": -3.05}, {"smiles": "Cc1c(C(=O)c2cccc3ccccc23)c2cccc3c2n1[C@@H](CN1CCOCC1)CO3", "cell shape (Z-score)": 3.85}, {"smiles": "CC(C)(C)c1cc(C=C(C#N)C#N)cc(C(C)(C)C)c1O", "cell shape (Z-score)": -0.65}, {"smiles": "C[C@H]1O[C@@H](O[C@H]2CC[C@]3(CO)C4CC[C@]5(C)[C@@H](C6=CC(=O)OC6)CC[C@]5(O)[C@@H]4CC[C@H]3C2)[C@H](O)[C@H](O)[C@@H]1O[C@@H]1O[C@H](CO)[C@@H](O)[C@H](O)[C@H]1O", "note": "(stereo not given in full)", "cell shape (Z-score)": -6}, {"smiles": "CCOC(=O)c1ncn2c1CN(C)C(=O)c1cc(N=[N+]=[N-])ccc1-2", "cell shape (Z-score)": 2.52}]}]}
